Assay outcomes deposited in PubChem by several laboratories.
In the library only some 1.6% were active in any assay of this set; here they are far more common.
SIRT5 block – SIRT5 desuccinylase inhibitors, primary screen, biochemical, fluorescence imaging, single point, set 5; NAD-dependent protein deacylase sirtuin-5, mitochondrial (Homo sapiens), Q9NXA8; Purified SirT5, succinyl-peptide AMC, trypsin-coupled fluorescence; inhibition, % at 15 µM; actives 1.1% (n = 330,000); in the data active = inhibition above about 15%; inconclusive = no clear call, values can overlap the other calls
NSD2 HMT inh – NSD2 histone methyltransferase inhibitors, primary screen, biochemical, AlphaScreen, single concentration, set 2; AID 743445, 2014; actives 0.54% (n = 310,000); inhibition, % at 12.5 µM; Histone-lysine N-methyltransferase NSD2 (Homo sapiens), O96028; NSD2 peptide methylation, 120 min; in the data active = inhibition above about 50%
Casp6 inh – human caspase-6 inhibitors, primary screen, biochemical, VEID-R110 fluorescence, single point, set 2; purified caspase-6, Z-VEID-R110 cleavage fluorescence; P55212; actives 0.53% (n = 350,000); inhibition, % at 12.5 µM;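 active = mean inhibition across replicates at least about 35%, with every replicate also reaching that limit, limit read from the data; inconclusive = only one of the two criteria met; inactive = neither criterion met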;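 note: 0% = median of neutral control wells and 100% = no fluorescence left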
Target sequence (P55212 24-179 limits assumed): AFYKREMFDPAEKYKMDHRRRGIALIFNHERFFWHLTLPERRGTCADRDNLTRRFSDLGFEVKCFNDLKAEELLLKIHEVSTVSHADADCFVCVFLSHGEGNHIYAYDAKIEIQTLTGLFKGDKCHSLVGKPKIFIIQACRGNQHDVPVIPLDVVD
Target sequence (P55212 194-293 limits assumed): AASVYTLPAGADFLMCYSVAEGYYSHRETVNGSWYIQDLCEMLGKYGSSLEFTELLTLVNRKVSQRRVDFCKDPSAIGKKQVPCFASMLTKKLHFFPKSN
UBC9 SUMO inh – inhibitors of in vitro SUMOylation cascade, primary screen, biochemical, HTRF, uHTS; inhibition, % at 35 µM; AID 2006, 2009; actives 0.36% (n = 290,000); HTRF SUMOylation assay, SAE1/SAE2 + UBC9; in the data active = inhibition above about 50%, passing the limit was not always enough; inconclusive = no clear call, values can overlap the other calls
Target sequence (P63279 whole entry, looked up): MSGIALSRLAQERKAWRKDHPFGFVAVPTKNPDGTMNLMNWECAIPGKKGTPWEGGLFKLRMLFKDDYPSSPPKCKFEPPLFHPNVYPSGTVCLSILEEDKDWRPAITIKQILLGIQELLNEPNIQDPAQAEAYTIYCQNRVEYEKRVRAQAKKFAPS
* marks the source's active call; other numbers are inactive results; ? = inconclusive; . = not tested or not shown; ! = not confirmed by another sample.

SMILES	SIRT5 block	NSD2 HMT inh	Casp6 inh	UBC9 SUMO inh
Cn1cc2ccc([N+](=O)[O-])cc2n1	1	29	0	22
CCc1ccc(NC(=O)C(CC)Sc2nc3cc4c(cc3c(=O)n2Cc2ccco2)OCO4)cc1 (configuration not stated)	.	-2	.	54*
C[C@H]1CN([C@@H](C)CO)C(=O)c2c(c3ccccc3n2C)-c2ccccc2CO[C@@H]1CN(C)Cc1ccccc1	5	.	7	.
CO[C@@H]1CC[C@@H]2CCN(C)C(=O)CCCN(C)C(=O)c3cc(C#N)ccc3OC[C@@H]1O2	0	.	-1	.
COc1ccccc1NS(=O)(=O)c1ccc(C(=O)N2CCCCCC2)cc1	.	-2	3	.
O=S(=O)(c1ccc(F)cc1)c1nc(-c2ccco2)oc1Nc1ccccc1	112*	2	2	3
CCCCCCCNc1cccc(C)c1	0	0	-1	8
C[C@H]1CN([C@@H](C)CO)C(=O)Cc2cc(NS(=O)(=O)c3ccccc3)ccc2O[C@H]1CN(C)CC1CCCCC1	2	.	4	.
C[C@H]1CN([C@@H](C)CO)S(=O)(=O)c2ccc(C#CC3CCCCC3)cc2O[C@H]1CN(C)C	5	.	1	.
CCOc1ccc(C2=NNC(c3cccs3)=Nc3ccc(OC)cc32)cc1OCC	.	2	.	-13
O=C(C[C@@H]1C[C@H]2c3cc(NC(=O)Nc4ccccc4)ccc3O[C@H]2[C@@H](CO)O1)NC1CCCC1	1	.	4	.
COc1ccc(NC(=O)CSc2nc3nc(-c4cccs4)cc(C(F)(F)F)c3c(=O)[nH]2)c(OC)c1	.	10	.	9
CCOC(=O)C1CCN(C2=C(NS(=O)(=O)c3ccc(Br)cc3)C(=O)c3ccccc3C2=O)CC1	23*	.	9	50
O=C(O)c1ccc(OCC(O)Cn2c3ccccc3c3ccccc32)cc1 (configuration not stated)	24*	-2	2	9
C[C@H](CO)N1C[C@H](C)[C@H](CN(C)S(C)(=O)=O)Oc2c(NS(=O)(=O)c3ccc(F)cc3)cccc2C1=O	-5	.	3	.
COC(=O)CNC(=O)C1CCN(S(=O)(=O)c2cccc3nsnc23)CC1	-6	-5	3	6
Cc1noc(C)c1NC(=O)NCC[C@H]1CC[C@H](NC(=O)Nc2cccc(F)c2)[C@@H](CO)O1	-2	.	-3	.
C/C=C/c1ccc([C@H]2[C@@H](CO)N(CCC)[C@@H]2CNC(=O)NC2CCCC2)cc1	-2	.	.	.
Cc1ccc(-n2cccc2/C=C2\C(=N)N3N=C(c4ccco4)SC3=NC2=O)cc1	3	10	0	64*
COc1cc(/C=C/C(=O)N2CCCC=CC2=O)cc(OC)c1OC	0	.	0	.
COc1ccc(S(=O)(=O)N(C)C[C@H]2Oc3ccc(NC(=O)NC4CCCCC4)cc3C(=O)N([C@H](C)CO)C[C@@H]2C)cc1	20*!	.	-1	.
CC(C)Cc1ccc(CN2CC[C@@H](NS(=O)(=O)c3ccccc3)C2)cc1	-2.2*	.	3	.
Cc1cc(NC(=O)C23CC4CC(C2)CC(n2cnc([N+](=O)[O-])n2)(C4)C3)no1	0	-1	47*	10
O=C1C=C(Nc2ccccc2)c2ccccc2C1=O	0	5	97*	.
C[C@@H]1CN([C@@H](C)CO)S(=O)(=O)c2ccc(C#Cc3ccccn3)cc2O[C@@H]1CN(C)Cc1cccc(F)c1	20*	.	0	.
SMILES	SIRT5 block	NSD2 HMT inh	Casp6 inh	UBC9 SUMO inh
CCCC#Cc1ccc([C@@H]2[C@H](CO)N3C(=O)CN(C(=O)c4ccncc4)C[C@@H]23)cc1	1	.	4	.
C/C=C/c1ccc2c(c1)O[C@H](CN(C)Cc1ccccc1)[C@@H](C)CN([C@H](C)CO)S2(=O)=O	12	.	-1	.
O=C1C(Cl)=C(NCCCN2CCOCC2)C(=O)c2ccccc21	.	9	19	.
COc1cc(NCCCCCCN)c2ncccc2c1OC	5	.	85*	.
COc1cc2c(cc1OC)-c1cc(Nc3ccc(C(=O)O)cc3)nc(=O)n1CC2	14	2	41*	29
O=C(Cc1ccccn1)N1CC(=O)N2[C@@H](CO)[C@@H](c3ccc(-c4ccccc4)cc3)[C@@H]2C1	0	.	2	.
C[C@@H]1CN([C@@H](C)CO)C(=O)c2cc(Br)cnc2O[C@H]1CN(C)C(=O)c1ccccc1F	15*!	.	0	.
CCn1c(=O)cc(OCC(=O)NCCc2ccc(OC)c(OC)c2)c2ccccc21	20*	0	-2	9
Cc1cccc(S(=O)(=O)N2CCCCN3[C@H](CO)[C@@H](c4ccc(-c5ccccc5)cc4)[C@H]3C2)c1	22*	.	2	.
C[C@@H]1CN([C@H](C)CO)S(=O)(=O)c2ccc(-c3cccc(F)c3)cc2O[C@@H]1CN(C)S(=O)(=O)c1ccccc1	16*	.	-5	.
COc1ccc(NC(=O)Nc2ccc3c(c2)C(=O)N([C@H](C)CO)C[C@@H](C)[C@@H](CN(C)Cc2ccc(-c4ccccc4)cc2)O3)cc1	19*	.	-1	.
O=C(C[C@@H]1C=C[C@H](NC(=O)CC2CC2)[C@@H](CO)O1)NCc1ccc(Cl)cc1	-2	.	1	.
C/C=C/c1ccc2c(c1)O[C@@H](CN(C)C(=O)NC1CCCCC1)[C@H](C)CN([C@@H](C)CO)S2(=O)=O	-4	.	-1	.
Cc1ccc(S(=O)(=O)/N=C2\C=C(Nc3ccc(O)cc3)C(=O)c3ccccc32)cc1	.	34	.	.
COc1ccc(NC(=O)N(C)C[C@@H]2Oc3ccc(NC(=O)Nc4cccc5ccccc45)cc3C(=O)N([C@H](C)CO)C[C@H]2C)cc1	10	.	0	.
CO[C@H]1CN(C)C(=O)c2cc(NC(=O)NC3CCCC3)ccc2OC[C@H](C)N(CC2CC2)C[C@@H]1C	7	.	1	.
CCCn1c(N)c(C(=O)CN2CCN(S(=O)(=O)c3cccc(Cl)c3)CC2)c(=O)[nH]c1=O	-4	2	41*	.
C[C@@H]1CN([C@@H](C)CO)C(=O)Cc2cc(NC(=O)Nc3ccc4c(c3)OCO4)ccc2O[C@H]1CN(C)C(=O)Nc1ccc2c(c1)OCO2	-1	.	0	.
O=C(O)c1ccc(-n2cccc2/C=C2/NC(=O)N(c3cccc(Cl)c3)C2=O)cc1	14	.	81*	42
O=C(Nc1ccc(-c2nc3ccc(NC(=O)c4cccs4)cc3[nH]2)cc1)c1cccs1	.	.	.	56*
CC1=C/C(=N\Nc2ccccc2[N+](=O)[O-])CC(C)(C)C1	19*	25	3	-41
O=C(O)c1ccc(CNCc2cccc(Cl)c2)cc1	21*	0	0	-13
C=CCOc1ccc(C2NC(=S)NC3=C2CCc2ccccc23)cc1 (configuration not stated)	-11	8	9	4
Cc1ccc(S(=O)(=O)N[C@H]2C=C[C@H](CC(=O)NCCCN(C)C)O[C@H]2CO)cc1	0	.	2	.
